According to PubChem BioAssay AID488789 (Broad Institute, 2010):
Results with a measured potency or affinity are listed apart. Records with an inconclusive call do not appear.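 Rule for the calls: active = samples whose fitted half-maximal inhibition concentration is no more than ten times the top valid dose tested; inconclusive = flat response between -70 and -30, or invalid curve fit; inactive = flat within 30 of zero, potency above limit, or signal rising.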

Target: Trypsin (Sus scrofa) (UniProt P00761)
Experiment: porcine trypsin inhibitors, dose response, selectivity assay for Rce1 protease inhibitor project, biochemical, quenched peptide fluorescence, cherry-pick (AID 488789);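 note: more negative means stronger trypsin inhibition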
Settings: quenched peptide cleavage fluorescence; series mostly up to 10 µM; activity change, negative = inhibition: at the top concentration

Trypsin (Sus scrofa), sequence (P00761 whole entry, looked up): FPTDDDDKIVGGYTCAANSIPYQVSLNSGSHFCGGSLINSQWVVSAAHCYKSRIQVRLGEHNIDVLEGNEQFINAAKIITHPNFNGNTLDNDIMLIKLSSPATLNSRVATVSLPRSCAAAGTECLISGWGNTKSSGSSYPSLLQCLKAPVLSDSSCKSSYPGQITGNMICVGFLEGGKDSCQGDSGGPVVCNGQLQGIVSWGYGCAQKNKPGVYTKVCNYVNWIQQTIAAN

Activity change, negative = inhibition, inactive:
CCn1cc(C(=O)N[C@H](C)c2ccccc2)c(=O)c2cc(F)c(N3CCN(C)CC3)cc21 6.94%, Cc1c(Cl)c([N+](=O)[O-])nn1CC(=O)N1CCCc2ccccc21 3.75%, CN(C)S(=O)(=O)c1ccc(NC(=O)/C=C/c2ccccc2Cl)cc1 2.22%, Cc1ccc(NS(=O)(=O)c2ccc(NC(=O)N3CCCCC3)cc2)cc1 -2.65%, Cc1ccc2nc(N(CCN(C)C)C(=O)c3ccc4ccccc4c3)sc2c1 6.43%, Cc1cccc(OCCN2C(=O)C(=O)c3cc(C)ccc32)c1 -0.333%, COC(=O)c1ccccc1NC(=O)NCc1cccnc1 -11.2%, COc1ccccc1C1=NN(C2=NN=C(N)Cc3ncnn32)C(O)(C(F)(F)F)C1 (configuration not stated) -8.08%, COC(C/C=C/[C@H](O)[C@@H](C)OCc1ccccc1)OC 3.98%, CC1=NN(c2ccccc2)C(=O)/C1=C\c1ccc(Br)s1 10.2%, COc1ccc(OC)c(NC(=O)c2cc3oc4ccccc4c3cc2O)c1 -0.349%, COc1cccc(-c2nc(C#N)c(N3CCN(C(=O)c4ccco4)CC3)o2)c1 -2.13%, CCN(Cc1ccccc1)c1ccc(/C=N/N=C(N)N)cc1 3.18%, O=C(Nc1sc2c(c1C(=O)c1ccc(Cl)cc1)CCCC2)c1cccnc1 13.8%, O=C(O)c1ccc2cccc(Cl)c2c1O 9.83%, CCOC(=O)c1cc2c(=O)[nH]ccc2nc1C 65.8%, Cc1ccc2c(C)c(C(=O)N(Cc3ccc(F)cc3)C3CCS(=O)(=O)C3)oc2c1 (configuration not stated) 10.8%, CCN(Cc1ccccc1)S(=O)(=O)c1ccc(C(=O)N(CCCN(C)C)c2nc3c(C)c(C)ccc3s2)cc1 23.7%, CCN1CCN(CC(O)COc2ccc3c(C)cc(=O)oc3c2)CC1 (configuration not stated) 11.8%, Cc1cc2cc(C#N)c(NCCNC(=S)NCCCN3CCOCC3)nc2cc1C -4.36%, CCN(CC)CCN(C(=O)c1ccc2ccccc2c1)c1nc2cc3c(cc2s1)OCO3 -4.86%, COC(C/C=C/[C@H](O)[C@H](C)OCc1ccccc1)OC 27.8%, CC(=O)c1c(C)[nH]c(C(=O)OCc2ccc(Br)cc2)c1C 3.12%, CNC(=S)N/N=C/c1cn(Cc2c(F)cccc2Cl)c2ccccc12 -10.5%, CCOC(=O)[C@@H]1[C@H]2COc3ccc(Br)cc3[C@@H]2N2C(=O)N(c3cccc(Cl)c3)C(=O)[C@]12C 4.84%, O=C(COC(=O)c1ccc(S(=O)(=O)N2CCCC2)cc1)NCc1ccccc1 14.1%, O=C(O)CCC(=O)c1ccc(-c2ccccc2)cc1 6.17%, Cc1nc(-c2ccc(Cl)cc2)sc1C1(C)CC(c2ccccc2Br)=NO1 (configuration not stated) 18.1%, O=C(NCCc1c[nH]c2ccccc12)OCCSS(=O)(=O)O -8.16%, CCOc1ccc(N(Cc2ccc(OC)cc2)C(=O)c2ccco2)cc1 13.2%, Cc1ccc(-c2nc(SCC(=O)N(C)C3CCS(=O)(=O)C3)[nH]c2-c2ccc(C)cc2)cc1 (configuration not stated) -6.71%, Cc1cc(C(=O)N/N=C/c2c3ccccc3cc3ccccc23)n[nH]1 9.63%, O=C(O)CCCC[C@@H]1SC[C@@H]2NC(=O)N[C@@H]21 13.8%, Cc1cccc(NC(=O)C2(c3ccc([N+](=O)[O-])cc3)CCCC2)c1 6.69%, N#Cc1c(OCC(=O)c2ccccc2)nc2c(c1-c1ccco1)CCc1ccccc1-2 6.46%, Cc1ccc(C(=O)N/C(=C/c2ccco2)C(=O)Nc2cccc(C(=O)O)c2)cc1 5.53%, COc1ccc2cc(C(=O)C3CCCN(C(=O)c4cc(=O)n(C)c(=O)n4C)C3)ccc2c1 (configuration not stated) -7.43%
